The list is not random: actives were taken first. Their share in the collection is about 7.9%.
HCMV inh = human cytomegalovirus inhibition; HFF cells, HCMV-luciferase reporter, 72 h; hits give low values; activity change, negative = inhibition, % at 57.5 µM; actives 4.5% (n = 410,000); AID 1259415; in the data active = activity change below about -60%; inconclusive = no clear call, values can overlap the other calls; inactive = above about -39%
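Steps: HFFs plated, 16 h 37C; compounds added; HCMV-luciferase added to MOI 1 PFU/cell; 72 h 37C; OneGlo reagent, 5 min room temperature; luminescence read, normalized to controls.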
HCV inh = inhibitors of hepatitis C virus infection; actives 3.4% (n = 340,000); Potency, µM (doses to about 41.8 µM), for the others: at the highest dose activity change, negative = inhibition, hits mostly inhibitors; Huh7.5.1 HCVcc-Cre infection, luciferase reporter, 44 h; active = well fitted inhibition curve with a large enough effect; inconclusive = small, poorly fitted or top-dose-only effect, or another doubt; inactive = no such curve, though single readings can be large or run the other way; note: potency is the fitted concentration of half-maximal effect
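A cell-based infection assay in which seeded cells (1,000 per well) receive test compound after 4 h, are inoculated with HCVcc-Cre at approximately 0.5 moi, and are incubated 44 h before luminescence detection.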
Lassa entry inh = Lassa virus entry inhibition; Potency, µM (top dose mostly 37.9 µM), for the others: at the highest dose activity change, negative = inhibition, most hits filed as inhibitors; actives 1.2% (n = 300,000); Lassa virus pseudotype entry inhibition, cell reporter; calls by dose curve; tested in HEK293 cells; note: potency is the fitted concentration of half-maximal effect; nearly all actives have a fitted effect of over 50% in size
FMDV antiviral = blocks foot and mouth disease virus | Potency, µM (top dose mostly 57.9 µM), for the others: at the highest dose activity change, negative = inhibition, most hits filed as inhibitors | AID 1159524 | actives 1.2% (n = 410,000) | FMDV antiviral cell-based qHTS; calls by dose curve; tested in HEK293T cells; note: read-out not given here; potency is the fitted concentration of half-maximal effect; nearly all actives have a fitted effect of over 45% in size
Marburg entry inh = blocks Marburg virus binding to or entry into cells. actives 1.8% (n = 300,000). Marburg virus pseudotyped entry inhibition, cell reporter. Potency, µM (doses to about 37.8 µM), without a hit: top-dose activity change, negative = inhibition, usual class: inhibitors. AID 540276; calls by dose curve; tested in HEK293 cells; note: potency is the fitted concentration of half-maximal effect
Starred values were filed as active, the others as inactive; ? = inconclusive; / = no result given; ! = a repeat was not active; [ ] = remark or other dose. % is set by controls: 0 for no effect and ±100 for the full control effect.

SMILES	HCMV inh	HCV inh	Lassa entry inh	FMDV antiviral	Marburg entry inh
COc1ccc(OC)c(C(=O)c2ccc(C(=O)Nc3ccc4ccccc4c3)cc2)c1	?	?	10µM*	-12%	?
COCCn1c(CNC(=O)c2cccc(C)c2)nc2cccnc21	?	/	1%[46.1 µM]	-9%	/
O=C(O)c1cccc2c1-c1ccc([N+](=O)[O-])cc1C2=O	22	27%	5%[46.1 µM]	0%	22%
CC(=O)NCCOc1cccc2ccccc12	91	?	-3%	32%	21%
O=C(C#Cc1ccccc1)Nc1ccccc1F	-96*	?	/	13%	/
COc1ccc(N2CCN(C(=O)c3cc4c(=O)n(Cc5cccs5)ccc4nc3C)CC2)cc1	6	/	1%[46.1 µM]	-18%	/
CC(=O)c1ccc(F)c(-c2cc(C)cc3c2OC(CNC(=O)C[C@@H]2C[C@@H](C)NC(=S)N2)C3)c1 (some centres undefined)	/	/	/	-9%	/
COc1cc(NC(=O)c2cc([N+](=O)[O-])ccc2NC(=O)CNC2CCCCC2C)cc(OC)c1 (centres undefined)	-3	6.3µM*	?	-24%	?
CSc1ccc(CCNC(=O)C2CCN(c3ncnc4c3nc3n4CCCCC3)CC2)cc1	-26	/	2%[46.1 µM]	-1%	/
CCCCN(CC)CCCNC(=O)c1cn(CC)c2ccc(S(=O)(=O)N3CCc4ccccc4C3)cc2c1=O	-60*!	?	?	0%	?
CCc1nn2c(=O)cc(COC(=O)C3CCCCC3)nc2s1	-3	/	17%[46.1 µM]	10%	/
COc1ccc(N2CCN(C(=O)CCS(=O)(=O)c3ccc(OC)cc3)CC2)cc1	-33	-6%	/	-11%	/
Cc1ccc(-c2nc3c(c(=O)[nH]c(=O)n3CC(C)C)n2CC(C)C)cc1[N+](=O)[O-]	-62*	?	?	-27%	?
S=C1SCN(Cc2ccccn2)CN1Cc1ccco1	?	/	14%[14.3 µM]	-19%	9.2µM*
CCOc1ccc2nc(N3CCC(C(=O)N4CCC5(CC4)OCCO5)CC3)sc2c1	33	?	-2%	22%	?
CCCCc1nn2c(=O)cc(COC(=O)COc3ccc(C)cc3)nc2s1	-4	/	-4%[46.1 µM]	0%	/
COc1ccc(-n2nc(C(=O)NCC(=O)Nc3ccccn3)c3ccccc3c2=O)cc1Cl	-24	?	-26%	-3%	4.1µM*
CCOC(=O)c1ccc(Nc2nc3ccc(C(=O)c4ccccc4)cc3n3c(C)nnc23)cc1	-18	/	8%[46.1 µM]	-10%	-19%[46.1 µM]
CCC(C)NC(=O)Cn1c(=O)n(Cc2ccc(C(=O)NCc3ccc(C)cc3)cc2)c(=O)c2ccccc21 (centres undefined)	-79*	/	-17%[46.1 µM]	0%	5%[46.1 µM]
CC(=O)C1(O)CCC2C3CC(C)C4=CC(=O)CCC4(C)C3CCC21C (centres undefined)	-16	/	/	/	/
CN(C)CCNC(=O)c1ccc(-n2c(-c3ccccc3)cc3c2CCCC3)cc1	-92*	/	?	-9%	/
CN(C)CC(C)(O)c1ccc2c(c1)CN(Cc1cccn1-c1cccnc1)CCO2 (centres undefined)	/	/	/	9%	/
COc1ccc(-c2cc(C(F)(F)F)n3nc(C(=O)OC(C)C)cc3n2)cc1	8	/	-1%[46.1 µM]	-23%	/
CCCCCc1cc(=O)oc2c(C(CCN(CC)CC)c3ccc(OC)cc3)c(OC)cc(OC)c12 (centres undefined)	-81*	?	/	-5%	/
Cc1ccccc1-c1nnc(C2CCN(S(=O)(=O)c3ccc(Cl)cc3)CC2)o1	-104*	/	21%[46.1 µM]	-18%	15%[46.1 µM]
SMILES	HCMV inh	HCV inh	Lassa entry inh	FMDV antiviral	Marburg entry inh
COc1ccc(NC(=O)c2ccco2)cc1NC(=O)COc1cc(C)ccc1C(C)C	-79*	/	-1%[46.1 µM]	?	-27%[46.1 µM]
COc1ccc(-c2nnc(C3CCN(C(=O)c4ccccc4F)CC3)o2)cc1	-105*	/	10%[46.1 µM]	?	11%[46.1 µM]
CCc1cc(CC)c(/C=N/NC(N)=O)c(CC)c1	-24	11µM*	/	-14%	/
CC/C(=N/O)C(=O)c1ccc(Br)cc1	0	6%	8.9µM*	6%	1%[46.1 µM]
c1ccc(CSc2nnc(-c3cccnc3)o2)cc1	-40	14%	18%	51%	12%
COCCN1C(=O)N[C@@H](c2cccc(C(F)(F)F)c2)C(C(C)=O)=C1C	/	/	/	/	11%[14.2 µM]
Cc1ccccc1C(O)c1cccnc1 (centres undefined)	-61*	15%	18%	-24%	16%
CC(CCc1ccccc1)NC(=O)COC(=O)c1cc(NS(=O)(=O)c2ccc(Cl)c([N+](=O)[O-])c2)ccc1O (centres undefined)	-16	?	-12%	-10%	2.5µM*
CC(C)NC(=O)c1ccc(-n2c(-c3ccccc3)cc3c2CCCC3)cc1	-68*	/	?	-13%	/
COC(=O)C1=C(c2cccc(OCc3ccccc3)c2)C[C@@H]2CC[C@H]1N2C(=O)NCc1ccc(N(C)C)cc1	-19	13µM*	/	-13%	/
CCN(Cc1ccccc1)C(=O)Cn1c(=O)n(-c2ccc(Cl)cc2)c(=O)c2c(C)c(C)sc21	3	/	2%[46.1 µM]	-32%	2%[46.1 µM]
CC(C)(C)NNC(=S)Nc1ccc(S(=O)(=O)N2CCOCC2)cc1	3	1%	-5%[46.1 µM]	-5%	-8%
Cc1cc(C)n(-c2ccc(C(=O)N3CCN(S(=O)(=O)c4cccc(Br)c4)CC3)cc2)n1	-64*	7.9µM*	/	?	/
COc1cc(C2c3c(-c4c(C)cc(C)cc4O)n[nH]c3C(=O)N2CCO)cc(OC)c1OC (centres undefined)	16	/	?	-8%	-12%[46.1 µM]
CC(=O)Nc1cc2c(cc1[N+](=O)[O-])-c1ccccc1C2=NO	11	4%	4%	8%	-17%
Cc1c(NC(=O)c2cc(-c3ccccc3)nc3ccccc23)c(=O)n(-c2ccccc2)n1C	-15	-30%	2%	-20%	?
CCCCCCCNC(=O)C1(CC2CC(c3ccc(Cl)cc3)=NO2)CCN(C(=O)Cc2ccc(F)cc2)CC1 (centres undefined)	20	15%	/	-7%	/
COc1cc(C(=O)Oc2cccc(Nc3ncnc4ccccc34)c2)cc(OC)c1OC	-70*	25µM*	?	/	?
COc1cc(CNC(C)c2ccccc2)cc(Br)c1OCc1ccc(F)cc1 (centres undefined)	?	22µM*	?	-30%	3.5µM*
CCN(C(=O)CN(C)Cc1c(F)cccc1Cl)c1c(N)n(Cc2ccccc2)c(=O)[nH]c1=O	-65*	30%	18%	-7%	?
Cc1ccc(CNC(=O)C2CCCN(Cc3nc(-c4cccc(C)c4)oc3C)C2)cc1 (centres undefined)	-11	/	0%[46.1 µM]	?	-14%[46.1 µM]
CCCc1ccc(C(=O)NNc2cccc(C)c2)cc1	22	-26%	?	27%	4µM*
Cc1ccc2oc(C(=O)NCc3ccc4c(c3)OCO4)c(C)c2c1	-6	6%	?	-1%	5%
C=C(C)COc1ccc(-c2[nH]ncc2-c2ccccc2OC)c(O)c1	-21	?	?	-30%	7.9µM*
O=C1/C(=N\S(=O)(=O)c2cccs2)C([n+]2ccccc2)=C([O-])c2ccccc21	-66*	6.3µM*	/	25µM*	/
Cc1ccc(-c2ccc(CCC(=O)O)n2-c2ccc(C(C)C)cc2)cc1	6	/	-16%[46.1 µM]	-11%	5%[46.1 µM]
O=C1CC(/C=C/c2ccc(Cl)cc2)=Nc2ccccc2N1	-91*	?	/	5%	/
C=CCN(c1ccccc1OC)S(=O)(=O)c1cccc(C(=O)OCC(=O)c2c(N)n(C)c(=O)n(C)c2=O)c1	-70*	?	?	40µM*	?

High-throughput results: PubChem, National Center for Advancing Translational Sciences (NCATS)
